Drawing on the antibiotic and cytotoxicity screens of Wong et al. (2023), this text covers growth inhibition call for 26 compounds.

About 500 (1.3%) of roughly 39,000 compounds were called active. The entries come from a sample that favours actives as a whole.

The test system of this assay is S. aureus RN4220. Nature of the assay: growth inhibition call (relative growth <= 0.2). Particulars: 50 µM.
For the compound `C[C@H]1CN([C@@H](C)CO)C(=O)Cc2cc(NC(=O)Nc3cccc4ccccc34)ccc2O[C@@H]1CN(C)C(=O)Nc1ccc(F)cc1`, the growth inhibition call is “inactive”.
Regarding `C[C@@H]1CCCCO[C@H](CN(C)Cc2ccc(Cl)c(Cl)c2)[C@H](C)CN([C@@H](C)CO)C(=O)c2cc(NC(=O)Nc3ccc4c(c3)OCO4)ccc2O1`, the growth inhibition call is “inactive”.
The value for `O=C(C[C@H]1CC[C@@H]2[C@H](COC[C@H](O)CN2C(=O)Nc2ccc(Cl)cc2)O1)NCCc1ccncc1` was “inactive”; that for `C[C@@H]1CN([C@H](C)CO)C(=O)c2c(c3ccccc3n2C)-c2ccccc2CO[C@@H]1CN(C)Cc1ccc(C(=O)O)cc1` was “inactive”; that for `C[C@@H]1CN([C@@H](C)CO)C(=O)c2ccccc2-c2ccccc2CO[C@@H]1CN(C)Cc1ccccc1C(F)(F)F` was “inactive”.
In the case of `C[C@H]1CN([C@@H](C)CO)C(=O)Cc2cc(NC(=O)CCN3CCOCC3)ccc2O[C@@H]1CN(C)C(=O)Nc1ccccc1` it was “inactive”; in that of `CO[C@H](CN(C)S(=O)(=O)c1cn(C)cn1)[C@@H](C)CN(C(=O)Nc1ccc(C(F)(F)F)cc1)[C@H](C)CO`, “active”; in that of `CC1(C)SC2C(NC(=O)Cc3ccccc3)C(=O)N2C1C(=O)[O-].[K+]` (stereo unspecified), “active”.
The value for `C[C@H](CO)N1C[C@H](C)[C@H](CN(C)Cc2ccc(-c3ccccc3)cc2)Oc2c(NC(=O)NC3CCCCC3)cccc2C1=O` was “inactive”.
For `CCNC(=O)[C@@H]1[C@@H](CO)[C@@H]2Cn3c(ccc(-c4ccc(OC)cc4)c3=O)[C@H]1N2S(C)(=O)=O`, the growth inhibition call is “inactive”.
The value for `Cc1noc(C)c1S(=O)(=O)N(C)C[C@@H]1Oc2ccc(NS(=O)(=O)c3ccc(F)cc3)cc2C(=O)N([C@H](C)CO)C[C@@H]1C` was “inactive”; that for `Cc1ccc(S(=O)(=O)Nc2ccc3c(c2)CC(=O)N([C@@H](C)CO)C[C@H](C)[C@H](CN(C)S(=O)(=O)c2c(C)noc2C)O3)cc1` was “inactive”.
In the case of `C[C@@H]1CN([C@@H](C)CO)S(=O)(=O)c2ccc(C#CCN(C)C)cc2O[C@@H]1CN(C)S(C)(=O)=O` it was “inactive”.
For the compound `COc1ccc(NC(=O)Nc2ccc3c(c2)C(=O)N([C@@H](C)CO)C[C@@H](C)[C@@H](CN(C)Cc2ccc(C(F)(F)F)cc2)O3)cc1`, the growth inhibition call is “inactive”.
In the case of `C[C@H]1CCCCO[C@@H](CN(C)C(=O)Nc2ccc(C(F)(F)F)cc2)[C@@H](C)CN([C@@H](C)CO)C(=O)c2cc(NC(=O)NC3CCCCC3)ccc2O1` it was “inactive”.
In the case of `O=C(C[C@H]1CC[C@@H]2[C@H](COC[C@H](O)CN2S(=O)(=O)c2ccc(Cl)cc2)O1)NCC1CCCCC1` it was “active”; in that of `COc1ccc(NC(=O)N(C)C[C@@H]2OCCCC[C@H](C)Oc3ccc(NC(=O)c4ccccc4)cc3C(=O)N([C@@H](C)CO)C[C@@H]2C)cc1`, “inactive”; in that of `CC(=O)Nc1ncc([N+](=O)[O-])s1`, “inactive”.
As for `COc1cc(CN2CCC(C(=O)N[C@@H](c3ccc(F)cc3)c3ccc4ccccc4n3)CC2)cc(OC)c1`, the growth inhibition call is “inactive”.
In the case of `C[C@@H]1CCCCO[C@@H](CN(C)C(=O)Nc2ccc(F)cc2)[C@H](C)CN([C@H](C)CO)C(=O)c2cc(NS(=O)(=O)c3ccc(F)cc3)ccc2O1` it was “inactive”.
In the case of `NS(=O)(=O)c1ccc(Cl)cc1[N+](=O)[O-]` it was “inactive”.
In the case of `COc1ccc(C(C)C(=O)c2ccc(O)cc2O)cc1` (stereo unspecified) it was “active”; in that of `COc1cccc(S(=O)(=O)N(C)C[C@H]2OCc3cnnn3CCCC(=O)N([C@@H](C)CO)C[C@@H]2C)c1`, “inactive”; in that of `COC(=O)[C@H]1CCc2nc[nH]c2C1`, “inactive”.
As to `Brc1ccc2nc(N3CCCN(Cc4ccccc4)CC3)nc(NC3CCN(Cc4ccccc4)CC3)c2c1`, the growth inhibition call was “active”.
The value for `O=C(Nc1ccc(Cl)cc1C(=O)c1ccc(Cl)cc1)c1cc(Br)ccc1NS(=O)(=O)c1ccc(Cl)cc1` was “inactive”.
